Read-out in test [1]: Monokine induced gamma interferon (MIG), CXCL9 (gene 4283)
Kind of test: BSK_SAg_MIG: BioMAP Diversity Plus: SAg Assay for Monokine induced gamma interferon (MIG) Biomarker Activity (AID 2283092). The note with it: primary human HUVEC with PBMC; actives raise or lower the signal. The procedure, abridged: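 HUVEC plus human PBMC co-culture, chemicals dosed and MIG (CXCL9) quantified by ELISA at 24 h. Bidirectional curve fitting against DMSO as negative control and baseline, so both gain and loss of signal count as activity.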

Test [2] in a line: BSK_SAg_PBMCCytotoxicity: PBMC Cytotoxicity Assessment in the BioMAP Diversity Plus: SAg Assay (AID 2283093).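 Also: fitted both ways against DMSO so a hit may be loss or gain of signal.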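 As to AC50: PBMC superantigen activated with SEB plus TSST-1 one hour after compound addition.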 The note with it: primary human HUVEC with PBMC. The procedure, abridged: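 PBMC viability by Alamar Blue reduction, fluorescence read at 546/580 nm after 6 h dye exposure. Cells were dosed 1 h before SEB plus TSST-1 activation (20 ng/mL final each), then held 90 h; endothelial/PBMC human co-culture.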

Read-out in test [3]: Interleukin-8 (IL8), CXCL8 (gene 3576)
Kind of test: BSK_SAg_IL8: BioMAP Diversity Plus: SAg Assay for Interleukin-8 (IL8) Biomarker Activity (AID 2283094). The note with it: primary human HUVEC with PBMC; actives raise or lower the signal. The method in brief:
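HUVEC/PBMC co-culture, 24 h post-dose; IL-8 by ELISA. Gain or loss of signal fitted bidirectionally vs DMSO baseline.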

Test [4] in a line: BSK_SAg_Proliferation: Cell Proliferation Assessment in the BioMAP Diversity Plus: SAg Assay (AID 2283095).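 Also: relative cell number as total protein by SRB absorbance in sub-confluent culture.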 The note with it: primary human HUVEC with PBMC. The procedure, abridged:
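HUVEC/PBMC co-culture, 96-well. TCA-fixed (10%), 0.1% SRB stain, A560 at 96 h. Protein content used as viability readout; bidirectional fitting vs DMSO control.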

Test [5] in a line: BSK_SAg_SRB: Viability Assessment in the BioMAP Diversity Plus: SAg Assay (AID 2283096).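 Also: cells read one day after compound addition; hits may be either gain or loss of signal compared with DMSO.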 Conditions: primary human HUVEC with PBMC. The method in brief: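 Compounds were added to a human vascular co-culture of umbilical vein endothelium and PBMC. After 24 h, parallel cultures were fixed with 10% TCA, stained with 0.1% sulforhodamine B and read at 560 nm. Gain or loss of signal was fitted relative to DMSO.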

Test [6] addresses human CYP1A1, CYP1A1 (gene 1543) (UniProt P04798). Kind of test: NVS_ADME_hCYP1A1: NovaScreen (NVS) CYP450-related Enzyme Activity (ADME) Assay for human CYP1A1 (AID 2283100; active = hit-call score of the fitted dose curve at least 0.9, where 1 is the maximum). The procedure, abridged:
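Recombinant CYP1A1 with a fluorogenic substrate, cell-free, read 1 h after dosing; acetonitrile as negative control. Single-concentration screen at 10 uM in duplicate, then concentration-response up to 20 uM for chemicals meeting ~30% inhibition threshold.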

The target of test [7] is human CYP2B6, CYP2B6 (gene 1555) (UniProt P20813). Kind of test: NVS_ADME_hCYP2B6: NovaScreen (NVS) CYP450-related Enzyme Activity (ADME) Assay for human CYP2B6 (AID 2283101; active = hit-call score of the fitted dose curve at least 0.9, where 1 is the maximum). The method in brief:
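Recombinant human CYP2B6 with fluorogenic substrate, read by fluorescence intensity 1 h after dosing. Primary screen in duplicate at 10 uM, actives followed in concentration series; signal loss relative to acetonitrile control.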

Test [8] deals with human CYP2A6, CYP2A6 (gene 1548) (UniProt P11509). Kind of test: NVS_ADME_hCYP2A6: NovaScreen (NVS) CYP450-related Enzyme Activity (ADME) Assay for human CYP2A6 (AID 2283099; active = hit-call score of the fitted dose curve at least 0.9, where 1 is the maximum). The method in brief:
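Recombinant human CYP2A6 expressed in insect cells, cell-free; fluorogenic substrate turnover read by fluorescence intensity 0.5 h after dosing. Primary screen 10 uM in duplicate, then concentration-response up to 20 uM; acetonitrile as negative control.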

The target in test [9] is human CYP19A1, CYP19A1 (gene 1588) (UniProt P11511). Kind of test: NVS_ADME_hCYP19A1: NovaScreen (NVS) CYP450-related Enzyme Activity (ADME) Assay for human CYP19A1 (AID 2283098; active = hit-call score of the fitted dose curve at least 0.9, where 1 is the maximum;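 as to AC50: potency for inhibitors seen as loss of fluorescent enzyme signal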). The method in brief: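 Fluorescence intensity read-out; activity taken as signal loss relative to acetonitrile vehicle. Extracted enzyme, specific substrate, no cells, 0.5 h exposure. Duplicate single-point screen at 10 uM, then concentration–response follow-up for actives.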

The target of test [10] is human CYP1A2, CYP1A2 (gene 1544) (UniProt P05177). Put plainly: NVS_ADME_hCYP1A2: NovaScreen (NVS) CYP450-related Enzyme Activity (ADME) Assay for human CYP1A2 (AID 2283102; active = hit-call score of the fitted dose curve at least 0.9, where 1 is the maximum;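 also: potency for inhibition since loss of fluorescence marks reduced CYP1A2 activity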). The procedure, abridged:
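Recombinant human CYP1A2 from insect cells, cell-free, fluorogenic substrate; read 0.5 h after dosing with loss of fluorescence signal indicating inhibition. Primary screen in duplicate at 10 uM, acetonitrile as negative control.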

The values that follow come from PubChem BioAssay (EPA / NIEHS).

Several values for one entry are separate records, joined by “and”; a condition that tells them apart may be missing. Equal entries are not always repeated. Records with an inconclusive call do not appear. Some compounds were tested as several samples or in several runs, with calls that do not always agree. Activity calls are given as the source filed them. The calls were made as follows, unless noted: active = hit-call score of the fitted dose curve at least 0.9, where 1 is the maximum; inactive = score below 0.9.

human CYP1A2, CYP1A2 (gene 1544), sequence (P05177 whole entry, looked up): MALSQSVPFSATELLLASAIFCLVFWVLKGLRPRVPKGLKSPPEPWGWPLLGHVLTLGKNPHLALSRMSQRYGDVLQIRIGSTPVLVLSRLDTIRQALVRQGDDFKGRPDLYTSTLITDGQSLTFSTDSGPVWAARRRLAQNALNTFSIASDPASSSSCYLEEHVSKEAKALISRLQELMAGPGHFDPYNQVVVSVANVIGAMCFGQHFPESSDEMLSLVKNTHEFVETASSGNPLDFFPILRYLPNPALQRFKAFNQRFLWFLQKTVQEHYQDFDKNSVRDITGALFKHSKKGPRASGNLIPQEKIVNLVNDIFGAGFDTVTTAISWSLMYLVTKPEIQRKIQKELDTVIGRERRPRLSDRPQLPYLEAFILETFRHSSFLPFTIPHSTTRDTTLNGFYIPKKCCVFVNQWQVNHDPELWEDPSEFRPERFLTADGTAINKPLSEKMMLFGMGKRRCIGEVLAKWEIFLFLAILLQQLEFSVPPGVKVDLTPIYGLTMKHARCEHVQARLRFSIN
human CYP1A1, CYP1A1 (gene 1543), sequence (P04798 whole entry, looked up): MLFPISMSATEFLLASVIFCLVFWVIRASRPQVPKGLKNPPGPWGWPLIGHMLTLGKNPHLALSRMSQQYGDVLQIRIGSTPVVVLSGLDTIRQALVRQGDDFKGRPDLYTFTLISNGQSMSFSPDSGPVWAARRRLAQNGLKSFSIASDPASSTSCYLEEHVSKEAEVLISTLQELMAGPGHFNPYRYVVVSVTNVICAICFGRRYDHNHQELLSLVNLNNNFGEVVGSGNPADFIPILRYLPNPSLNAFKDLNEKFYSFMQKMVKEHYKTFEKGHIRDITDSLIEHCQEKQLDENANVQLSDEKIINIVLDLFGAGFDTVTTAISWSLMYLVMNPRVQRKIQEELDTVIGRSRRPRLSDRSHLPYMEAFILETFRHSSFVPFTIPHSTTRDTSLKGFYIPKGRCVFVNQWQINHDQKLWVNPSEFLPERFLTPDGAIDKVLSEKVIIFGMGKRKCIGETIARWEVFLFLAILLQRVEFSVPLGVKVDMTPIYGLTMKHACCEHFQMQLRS
human CYP2B6, CYP2B6 (gene 1555), sequence (P20813 whole entry, looked up): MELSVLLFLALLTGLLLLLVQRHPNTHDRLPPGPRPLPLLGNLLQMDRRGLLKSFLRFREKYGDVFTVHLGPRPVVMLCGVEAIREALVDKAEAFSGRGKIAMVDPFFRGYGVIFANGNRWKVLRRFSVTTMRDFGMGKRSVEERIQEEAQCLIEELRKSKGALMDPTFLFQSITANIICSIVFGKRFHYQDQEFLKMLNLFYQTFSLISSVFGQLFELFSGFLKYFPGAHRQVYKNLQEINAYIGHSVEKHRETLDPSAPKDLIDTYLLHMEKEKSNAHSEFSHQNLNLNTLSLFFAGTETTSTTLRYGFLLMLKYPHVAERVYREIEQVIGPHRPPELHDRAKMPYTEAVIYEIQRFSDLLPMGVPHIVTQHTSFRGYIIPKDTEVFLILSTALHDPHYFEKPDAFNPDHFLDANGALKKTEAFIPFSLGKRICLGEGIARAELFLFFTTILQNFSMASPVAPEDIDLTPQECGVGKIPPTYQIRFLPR
human CYP19A1, CYP19A1 (gene 1588), sequence (P11511 whole entry, looked up): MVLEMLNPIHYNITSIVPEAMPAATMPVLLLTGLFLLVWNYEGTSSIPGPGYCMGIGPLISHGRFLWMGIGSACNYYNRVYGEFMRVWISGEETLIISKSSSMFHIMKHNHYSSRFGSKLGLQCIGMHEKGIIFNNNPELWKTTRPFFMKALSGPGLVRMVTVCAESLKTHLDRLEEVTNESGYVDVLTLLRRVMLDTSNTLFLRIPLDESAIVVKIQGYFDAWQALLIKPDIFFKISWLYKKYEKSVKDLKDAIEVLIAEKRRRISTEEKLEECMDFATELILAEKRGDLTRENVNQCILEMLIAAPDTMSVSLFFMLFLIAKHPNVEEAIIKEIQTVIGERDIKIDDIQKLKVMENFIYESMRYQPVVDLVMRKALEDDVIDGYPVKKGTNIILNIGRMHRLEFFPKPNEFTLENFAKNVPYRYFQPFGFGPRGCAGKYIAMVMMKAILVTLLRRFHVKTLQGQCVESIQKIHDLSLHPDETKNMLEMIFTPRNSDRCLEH
human CYP2A6, CYP2A6 (gene 1548), sequence (P11509 whole entry, looked up): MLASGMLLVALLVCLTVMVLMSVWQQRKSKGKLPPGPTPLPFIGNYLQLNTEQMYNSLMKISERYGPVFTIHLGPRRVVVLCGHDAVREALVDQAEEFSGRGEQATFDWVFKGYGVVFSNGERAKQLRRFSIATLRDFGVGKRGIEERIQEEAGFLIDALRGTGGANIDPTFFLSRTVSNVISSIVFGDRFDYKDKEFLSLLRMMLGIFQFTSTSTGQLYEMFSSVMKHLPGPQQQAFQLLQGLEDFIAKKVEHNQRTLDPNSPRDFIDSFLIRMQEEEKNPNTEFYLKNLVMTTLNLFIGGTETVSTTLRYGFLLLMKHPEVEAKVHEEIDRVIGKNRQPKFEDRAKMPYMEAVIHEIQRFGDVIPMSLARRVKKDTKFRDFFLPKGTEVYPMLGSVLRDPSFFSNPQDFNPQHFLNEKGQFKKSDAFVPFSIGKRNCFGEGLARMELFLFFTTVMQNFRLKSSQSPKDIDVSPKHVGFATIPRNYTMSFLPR

In the case of `Clc1ccc(C(c2ccccc2Cl)C(Cl)(Cl)Cl)cc1` (stereo not given), the AC50 (in general, the concentration at which the activity in the assay is half-maximal) in [1] is 27.6 µM (active); in [2], 8.98 µM (active); in test [3], 13.5 µM (active); in [4] it was 6.64 µM (active); in test [5], 12.7 µM (active); in test [6] it was 5.21 µM (active).

As for `ClC1=C(Cl)[C@]2(Cl)[C@@H]3[C@@H]4C[C@@H]([C@H]5O[C@@H]45)[C@@H]3[C@@]1(Cl)C2(Cl)Cl`, the result in [1], in test [2] and in test [3] was inactive. Besides, the concentration at half-maximal activity (AC50) is 20 µM (active) in [4], 20 µM (active) in test [5] and 3.88 µM (active) in [7].

With `Cc1cc2c3c(c1)C(c1ccccc1)=N[C@@H](NC(=O)c1ccncc1)C(=O)N3CC2`, the result in [1], in test [2], in [4], in test [5] and in test [8] was inactive. Besides, in test [3], the concentration at half-maximal activity (AC50) was 6.46 µM (active).

Regarding `O=C(NC(=O)c1c(F)cccc1F)Nc1cc(Cl)c(OC(F)(F)C(F)F)c(Cl)c1`, the outcome in test [1], in [2], in test [3], in test [4] and in test [5] was inactive.

For the molecule `Nn1cnnc1`, the outcome in test [1], in test [2], in test [3], in test [4] and in [5] was inactive.

Consider `CC(C)C(=O)OCC(C)(C)C(OC(=O)C(C)C)C(C)C` (stereo not given), for which the outcome in [1], in test [2], in test [3], in test [4] and in [5] was inactive. Besides, in [9], the AC50 is 11.6 µM (active).

On to `CCCCCCCCCc1ccc(O)cc1`, for which the AC50 in [1] was 33.7 µM (active); in [2] it was 16.2 µM (active); in test [3], 20.2 µM (active); in test [4], 14.3 µM (active); in test [5], 23.8 µM (active).

In the case of `O=C(O)C(F)(F)C(F)(F)C(F)(F)C(F)(F)C(F)(F)C(F)(F)C(F)(F)C(F)(F)C(F)(F)F`, the AC50 was 33.7 µM (active) and 54.9 µM (active) and 53.5 µM (active) in test [1]; 29.8 µM (active) and 47.3 µM (active) and 51 µM (active) in test [2]; 36.3 µM (active) and 49.4 µM (active) and 41.4 µM (active) in test [3]; 34.1 µM (active) and 46.2 µM (active) and 47.6 µM (active) in [4]; 32 µM (active) and 53.5 µM (active) and 54.4 µM (active) in test [5].

Consider `C[C@]12CCC(=O)C=C1CC[C@@H]1[C@@H]2CC[C@]2(C)C(=O)CC[C@@H]12`, for which the result in [1], in [2], in test [3] and in test [4] was inactive. Also, the half-maximal activity concentration (AC50) in test [5] was 20 µM (active); in test [9] it was 5.03 µM (active) and 5.63 µM (active) and 1.44 µM (active).

Consider `Oc1ccc(Cl)cc1Cl`, for which the outcome in [1], in [2], in [3], in test [4] and in test [5] was inactive.

On to `CN(C)CCO`, for which the outcome in test [1], in test [2], in [3], in test [4] and in test [5] was inactive.

`CCCCCCCCCC[N+](C)(C)CCCCCCCCCC`: the half-maximal activity concentration (AC50) in [1] was 3.59 µM (active); in [2], 1.77 µM (active); in [3], 7.36 µM (active); in [4], 0.148 µM (active); in test [5], 5.35 µM (active); in test [10] it was 14.3 µM (active).

As to `ClC1=C(Cl)[C@]2(Cl)[C@@H]3[C@H]4C[C@H]([C@@H]5O[C@H]45)[C@@H]3[C@@]1(Cl)C2(Cl)Cl`, the outcome in test [1] and in [3] was inactive. The AC50 in test [2] was 5.53 µM (active); in test [4], 7.7 µM (active); in test [5], 8.56 µM (active); in [7], 4.45 µM (active).

In the case of `Nc1ccc(-c2ccc(N)cc2)cc1`, the outcome in [1], in test [2], in [3], in test [4] and in test [5] was inactive. In addition, the AC50 in [6] was 3.1 µM (active).

For the molecule `O=C(NC(=O)c1cc(F)c(F)cc1Cl)Nc1cc(F)ccc1N1CCC(C(=O)O)CC1`, the outcome in test [1], in test [2], in [3], in test [4] and in [5] was inactive.

As to `ClC(Cl)=C(c1ccc(Cl)cc1)c1ccc(Cl)cc1`, the AC50 in test [1] was 36 µM (active); in test [2] it was 15.4 µM (active); in [3], 34.6 µM (active); in test [4], 18.4 µM (active); in [5], 32 µM (active). In addition, the molecule was called inactive in test [7].

Consider `CC(C)(O)C(=O)Nc1ccc([N+](=O)[O-])c(C(F)(F)F)c1`, for which the outcome in [1], in test [2], in test [3], in test [4], in test [5] and in test [9] was inactive. Moreover, the concentration at half-maximal activity (AC50) in test [9] was 6.99 µM (active) and 5.59 µM (active); in test [10] it was 3.38 µM (active).

In the case of `O=S(=O)(O)C(F)(F)C(F)(F)C(F)(F)C(F)(F)F`, the outcome in test [1], in test [2], in test [3], in [4] and in test [5] was inactive.

Consider `ClC1=C(Cl)[C@]2(Cl)[C@@H]3[C@@H](Cl)[C@H]4O[C@H]4[C@@H]3C1(Cl)C2(Cl)Cl`, for which the result in test [1], in test [2], in [3] and in test [9] was inactive. The AC50 was 14.7 µM (active) in test [4], 10.6 µM (active) in [5] and 7.84 µM (active) in [7].

In the case of `CC#Cc1cc(C)nc(Nc2ccccc2)n1`, the result in [1], in test [2], in test [3] and in test [5] was inactive. The AC50 in test [4] is 28.3 µM (active); in [6], 0.617 µM (active); in [10], 1.96 µM (active).

For `Cc1cc(-c2ccc(N)c(C)c2)ccc1N`, the result in test [1], in test [2], in test [3], in test [5] and in test [9] was inactive. For the same molecule, in test [4], the AC50 was 11.8 µM (active).

As for `O=S(=O)(O)C(F)(F)C(F)(F)C(F)(F)C(F)(F)C(F)(F)C(F)(F)F`, the result in [1], in [2], in [3], in test [4], in [5] and in [9] was inactive. Further, the AC50 in test [10] is 9.34 µM (active).

As for `Cc1cccc([N+](=O)[O-])c1`, the outcome in test [1], in test [2], in [3], in test [4], in test [5] and in test [8] was inactive.

For `Cc1ccc(O)c(C)c1`, the outcome in test [1], in [2], in test [3], in test [4] and in [5] was inactive.

Take `CCNc1nc(NC(C)C)nc(SC)n1`: the result in test [1], in [2], in test [3], in [4] and in [5] was inactive. Moreover, the concentration at half-maximal activity (AC50) in test [10] is 4.92 µM (active).

Consider `CCC(C)(c1ccc(O)cc1)c1ccc(O)cc1`, for which the outcome in test [1] and in test [5] was inactive. Moreover, the AC50 is 29.8 µM (active) in [2], 16 µM (active) in [3], 28.5 µM (active) in test [4] and 4.81 µM (active) in test [7].

Take `CCOC(=O)C(O)(c1ccc(Cl)cc1)c1ccc(Cl)cc1`: the AC50 was 39.3 µM (active) in [1]; 33.7 µM (active) in test [2]; 32.9 µM (active) in test [3]; 30.9 µM (active) in test [4]; 32.3 µM (active) in [5].

With `CC(C)(c1ccccc1)c1ccc(O)cc1`, the concentration at half-maximal activity (AC50) in test [1] is 38.7 µM (active); in test [2], 31.5 µM (active); in test [3], 30.9 µM (active); in [4], 34.2 µM (active); in [5], 30.4 µM (active); in test [7], 7.47 µM (active).

Take `CCOCCOC(C)=O`: the result in [1], in test [2], in test [3], in test [4] and in test [5] was inactive.

Consider `CCCN(CCC)N=O`, for which the outcome in test [1], in test [2], in [3], in test [4], in test [5] and in test [9] was inactive.

Consider `CO/C=C(/C(=O)OC)c1ccccc1COc1cccc(C(F)(F)F)n1`, for which the half-maximal activity concentration (AC50) in [1] was 26.5 µM (active); in [2], 1.17 µM (active); in [3] it was 5.66 µM (active); in [4], 4.57 µM (active); in [5] it was 9.02 µM (active). Also, in test [6], the molecule was classed as inactive.
